Experiment: Peg3 promoter luciferase inhibitors, potency, dose response, cell-based, HeLa, CREF/GAPDH counter-screen panel (AID 624167)
Settings: CREF/GAPDH counter-screens; run 2, dose range 1, at 100 µM (top of the series)
`Cc1ccc(/C=C2\SC(=S)N(CCCC(=O)NNC(=O)c3ccccc3O)C2=O)cc1` showed an inhibition of 69.2%. For `CCN(CC)S(=O)(=O)c1cccc(C(=O)N/N=C(\C)c2ccc(O)cc2O)c1`, the inhibition was -50.5%. Compound `CCOC(=O)c1c(SCCN2CCCCC2)n(-c2ccccc2)c(=S)n(-c2ccccc2)c1=O` has an inhibition of 98%. Compound `CS(=O)(=O)Nc1cccc(NC(=O)C2Cc3c(-c4cccc(F)c4)ccnc3O2)c1` (stereo not given) has an inhibition of 73.6%. `Cc1ccc(/C=C2\SC(=S)N(CCCC(=O)Nc3ccccn3)C2=O)cc1` showed an inhibition of 76.5%. Work on `O=C(/C=C/c1ccc(Cl)c([N+](=O)[O-])c1)c1ccc(O)cc1` yielded an inhibition of 99.5%. In the case of `CCCCC(=O)NC(c1ccc(OC)cc1)c1ccc2cccnc2c1O` (stereo not given), the inhibition is reported as 20.5%. With `CC(C)(C)c1ccc(Cn2c(=O)cnc3ccccc32)cc1` the inhibition was 96.6%. For `CCCCC(=O)NC(c1ccccc1OC)c1ccc2cccnc2c1O` (stereo not given), the inhibition was 50.9%. `COc1cc(Nc2c3ccccc3nc3ccccc23)cc(OC)c1OC` showed an inhibition of 100%. In the case of `C=C1CC2(OC1=O)c1ccccc1CCc1ccccc12`, the inhibition is reported as 99.7%. Work on `COC(=O)C1C=CC(OC2OC(COC(C)=O)C(OC(C)=O)C(OC(C)=O)C2OC(C)=O)n2c(=O)n(-c3ccccc3)c(=O)n21` (stereo not given) yielded an inhibition of 84.2%. Work on `CC(/C=C/c1ccccc1)=N/NC(=O)c1cc([N+](=O)[O-])cc([N+](=O)[O-])c1` yielded an inhibition of 12.6%. Compound `COc1cc(/C=C2\SC(=Nc3ccccc3OC)NC2=O)ccc1O` has an inhibition of 39.3%. With `CCCC(=O)NC(c1ccc(N(C)C)cc1)c1ccc2cccnc2c1O` (stereo not given) the inhibition was 27.1%.

Source: PubChem BioAssay AID624167 (Sanford-Burnham Center for Chemical Genomics, 2012)
